Binding signal data for 1 sequence are collected here from article PMC7862700, “An all-to-all approach to the identification of sequence-specific readers for epigenetic DNA modifications on cytosine”.

What all share (experiment): DAPPL (digital affinity profiling via proximity ligation, sequencing); 10 mM Tris-HCl pH 7.5, 50 mM NaCl, 1 mM DTT, 4% glycerol, room temperature, 30 min; GST-TFs on glutathione beads, 16-mer random dsDNA library, 0.1% formaldehyde crosslink after washing; high values mean tight binding
One experiment addresses T1, FLI1 (Homo sapiens, UniProt Q01543 1-452).
T1 sequence: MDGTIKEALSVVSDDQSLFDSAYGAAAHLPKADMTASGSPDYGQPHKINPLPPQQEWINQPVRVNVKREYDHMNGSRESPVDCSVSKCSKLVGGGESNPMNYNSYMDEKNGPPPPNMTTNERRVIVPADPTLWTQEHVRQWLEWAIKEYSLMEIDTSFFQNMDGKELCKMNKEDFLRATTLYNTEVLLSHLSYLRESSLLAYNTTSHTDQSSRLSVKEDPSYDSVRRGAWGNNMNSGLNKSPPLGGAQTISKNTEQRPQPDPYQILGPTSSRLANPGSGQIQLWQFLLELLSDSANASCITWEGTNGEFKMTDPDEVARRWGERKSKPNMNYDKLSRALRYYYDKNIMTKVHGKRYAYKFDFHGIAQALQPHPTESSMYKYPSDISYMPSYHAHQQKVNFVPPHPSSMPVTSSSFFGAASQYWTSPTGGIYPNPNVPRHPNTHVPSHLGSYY
To be noted: protein: recombinant; tags: N-terminal GST; dsDNA, one strand shown. The method, boiled down:
(§1)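 The binding signal reported is, for every hexamer, its read frequency for a factor over its read frequency for the tag-only sample. Reads came from pools of yeast-expressed, GST-fused human transcription factors on glutathione beads, barcoded with DNA and mixed with that sample, which were incubated with 200 nmole of a random double-stranded 16-mer DNA library in Tris/NaCl/DTT/glycerol buffer at room temperature for 30 min. After washing, the pools were crosslinked with 0.1% formaldehyde, proximity-ligated with BsaI/T4 ligase for 1 h at 37 °C, PCR-amplified and sequenced on an Illumina NextSeq500.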

In a further experiment the target is T2, ELK1 (Homo sapiens, UniProt P19419 1-428).
T2 sequence: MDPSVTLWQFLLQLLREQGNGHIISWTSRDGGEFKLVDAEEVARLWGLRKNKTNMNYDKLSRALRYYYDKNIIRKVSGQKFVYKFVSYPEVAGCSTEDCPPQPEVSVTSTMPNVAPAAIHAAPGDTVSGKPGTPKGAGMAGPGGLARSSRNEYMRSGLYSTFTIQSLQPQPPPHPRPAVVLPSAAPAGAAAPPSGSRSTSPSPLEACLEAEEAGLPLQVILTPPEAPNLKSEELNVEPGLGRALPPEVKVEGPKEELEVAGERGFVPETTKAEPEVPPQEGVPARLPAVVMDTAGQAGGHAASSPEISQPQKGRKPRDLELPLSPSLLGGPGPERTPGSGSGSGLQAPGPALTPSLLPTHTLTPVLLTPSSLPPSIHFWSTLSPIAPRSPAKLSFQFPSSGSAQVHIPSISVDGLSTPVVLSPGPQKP
The following applies: protein: recombinant; tags: N-terminal GST; dsDNA, one strand shown. In a few lines:
as §1

The target in another experiment is T3, GABPA (Homo sapiens, UniProt Q06546 1-454).
T3 sequence: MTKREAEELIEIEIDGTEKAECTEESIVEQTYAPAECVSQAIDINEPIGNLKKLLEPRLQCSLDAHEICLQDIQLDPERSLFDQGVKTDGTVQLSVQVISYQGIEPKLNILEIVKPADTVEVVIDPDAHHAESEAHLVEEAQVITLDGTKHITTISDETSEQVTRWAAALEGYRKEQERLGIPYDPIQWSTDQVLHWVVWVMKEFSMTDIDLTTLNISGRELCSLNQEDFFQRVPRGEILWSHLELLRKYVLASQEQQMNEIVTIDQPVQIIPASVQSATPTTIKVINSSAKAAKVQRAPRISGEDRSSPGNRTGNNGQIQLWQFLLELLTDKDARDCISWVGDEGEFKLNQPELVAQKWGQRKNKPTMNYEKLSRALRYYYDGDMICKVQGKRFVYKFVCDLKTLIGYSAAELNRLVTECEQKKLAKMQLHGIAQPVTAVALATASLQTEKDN
To be noted: protein: recombinant; tags: N-terminal GST; dsDNA, one strand shown. The method, boiled down: as §1

The next experiment deals with T4, ERG (Homo sapiens, UniProt P11308 1-479).
T4 sequence: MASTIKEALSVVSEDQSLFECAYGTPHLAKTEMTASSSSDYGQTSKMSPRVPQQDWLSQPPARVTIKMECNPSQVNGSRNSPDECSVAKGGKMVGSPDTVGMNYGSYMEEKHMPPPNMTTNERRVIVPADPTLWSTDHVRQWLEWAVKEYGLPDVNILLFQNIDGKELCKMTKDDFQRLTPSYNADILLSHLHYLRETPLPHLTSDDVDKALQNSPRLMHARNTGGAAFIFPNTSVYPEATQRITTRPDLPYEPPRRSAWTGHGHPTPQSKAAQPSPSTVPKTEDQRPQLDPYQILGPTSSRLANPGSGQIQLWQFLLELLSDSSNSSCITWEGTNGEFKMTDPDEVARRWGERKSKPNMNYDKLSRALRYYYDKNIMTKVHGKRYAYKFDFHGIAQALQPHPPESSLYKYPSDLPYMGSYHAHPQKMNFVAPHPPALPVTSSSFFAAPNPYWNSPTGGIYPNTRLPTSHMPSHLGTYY
To be noted: protein: recombinant; tags: N-terminal GST; dsDNA, one strand shown. The method, boiled down: as §1

The target of the next experiment is ELF1 (Homo sapiens, UniProt P32519 1-619). The following applies: protein: recombinant; tags: N-terminal GST; dsDNA, one strand shown. In a few lines:
as §1

The target in a further experiment is T5, EHF (Homo sapiens, UniProt Q9NZC4 1-300).
T5 sequence: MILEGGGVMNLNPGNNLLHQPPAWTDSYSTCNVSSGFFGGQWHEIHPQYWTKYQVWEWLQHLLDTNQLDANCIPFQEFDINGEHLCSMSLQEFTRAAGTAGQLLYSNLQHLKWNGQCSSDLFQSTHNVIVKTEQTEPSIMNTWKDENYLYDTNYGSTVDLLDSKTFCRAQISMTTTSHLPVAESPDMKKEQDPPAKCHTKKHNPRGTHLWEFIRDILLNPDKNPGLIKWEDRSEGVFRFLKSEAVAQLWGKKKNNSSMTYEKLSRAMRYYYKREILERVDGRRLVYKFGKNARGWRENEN
The following applies: protein: recombinant; tags: N-terminal GST; dsDNA, one strand shown. The method, boiled down:
as §1

Another experiment concerns the target SPI1 (Homo sapiens, UniProt P17947 1-270). To be noted: protein: recombinant; tags: N-terminal GST; dsDNA, one strand shown. In a few lines: as §1
The next experiment has as its target SPIB (Homo sapiens, UniProt Q01892 1-262). The following applies: protein: recombinant; tags: N-terminal GST; dsDNA, one strand shown. The method, boiled down: as §1
A further experiment addresses T6, ELK3 (Homo sapiens, UniProt P41970 1-407).
T6 sequence: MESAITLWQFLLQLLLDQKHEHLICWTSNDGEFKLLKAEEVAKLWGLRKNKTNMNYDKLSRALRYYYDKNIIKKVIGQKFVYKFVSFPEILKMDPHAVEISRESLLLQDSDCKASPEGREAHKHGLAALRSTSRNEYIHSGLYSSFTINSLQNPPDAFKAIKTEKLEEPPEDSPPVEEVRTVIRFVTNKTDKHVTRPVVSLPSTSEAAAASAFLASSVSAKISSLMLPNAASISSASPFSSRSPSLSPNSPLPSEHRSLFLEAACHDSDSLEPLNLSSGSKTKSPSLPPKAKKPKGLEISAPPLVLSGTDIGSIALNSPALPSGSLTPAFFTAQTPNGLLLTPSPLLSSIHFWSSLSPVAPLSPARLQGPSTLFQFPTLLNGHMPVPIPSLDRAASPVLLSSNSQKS
To be noted: protein: recombinant; tags: N-terminal GST; dsDNA, one strand shown. The method, boiled down:
as §1

Another experiment concerns the target T7, FEV (Homo sapiens, UniProt Q99581 1-238).
T7 sequence: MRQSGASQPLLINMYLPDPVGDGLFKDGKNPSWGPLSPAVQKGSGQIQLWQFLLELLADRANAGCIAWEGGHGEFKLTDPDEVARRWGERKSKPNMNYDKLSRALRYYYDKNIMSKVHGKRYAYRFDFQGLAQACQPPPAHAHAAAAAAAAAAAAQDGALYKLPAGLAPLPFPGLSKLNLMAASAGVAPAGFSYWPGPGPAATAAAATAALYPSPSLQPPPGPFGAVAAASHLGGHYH
To be noted: protein: recombinant; tags: N-terminal GST; dsDNA, one strand shown. In a few lines: as §1

Another experiment has as its target ETV5 (Homo sapiens, UniProt P41161 1-510). To be noted: protein: recombinant; tags: N-terminal GST; dsDNA, one strand shown. The method, boiled down: as §1
The target of a further experiment is HSF1 (Homo sapiens, UniProt Q00613 1-529). To be noted: protein: recombinant; tags: N-terminal GST; chain copies: 3; dsDNA, one strand shown. In a few lines: as §1
The next experiment concerns the target T8, SPIC (Homo sapiens, UniProt Q8N5J4 1-248).
T8 sequence: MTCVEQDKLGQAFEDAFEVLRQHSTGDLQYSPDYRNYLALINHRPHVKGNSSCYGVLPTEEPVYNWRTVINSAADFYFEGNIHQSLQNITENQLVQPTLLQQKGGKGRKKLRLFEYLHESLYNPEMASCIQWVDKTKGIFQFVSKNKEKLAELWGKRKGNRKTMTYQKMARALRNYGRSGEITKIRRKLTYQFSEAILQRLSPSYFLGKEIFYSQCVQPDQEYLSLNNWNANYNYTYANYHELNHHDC
The following applies: protein: recombinant; tags: N-terminal GST; dsDNA, one strand shown. The method, boiled down: as §1

The target in a further experiment is ELF4 (Homo sapiens, UniProt Q99607 1-663). To be noted: protein: recombinant; tags: N-terminal GST; dsDNA, one strand shown. In a few lines:
as §1

The target in the next experiment is T9, ELK4 (Homo sapiens, UniProt P28324-2 1-405).
T9 sequence: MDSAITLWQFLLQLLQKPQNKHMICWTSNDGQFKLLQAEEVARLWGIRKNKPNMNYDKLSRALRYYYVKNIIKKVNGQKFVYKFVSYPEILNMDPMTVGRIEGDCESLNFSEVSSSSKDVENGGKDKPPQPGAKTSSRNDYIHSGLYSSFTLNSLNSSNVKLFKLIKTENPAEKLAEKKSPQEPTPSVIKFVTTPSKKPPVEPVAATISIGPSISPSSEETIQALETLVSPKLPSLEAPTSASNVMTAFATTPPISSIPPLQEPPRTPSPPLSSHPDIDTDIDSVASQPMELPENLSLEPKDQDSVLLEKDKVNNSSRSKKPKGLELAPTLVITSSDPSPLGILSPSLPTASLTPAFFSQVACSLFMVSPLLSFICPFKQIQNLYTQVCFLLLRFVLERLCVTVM
The following applies: protein: recombinant; tags: N-terminal GST; dsDNA, one strand shown. In a few lines: as §1

In a further experiment the target is T10, ETV2 (Homo sapiens, UniProt O00321 1-342).
T10 sequence: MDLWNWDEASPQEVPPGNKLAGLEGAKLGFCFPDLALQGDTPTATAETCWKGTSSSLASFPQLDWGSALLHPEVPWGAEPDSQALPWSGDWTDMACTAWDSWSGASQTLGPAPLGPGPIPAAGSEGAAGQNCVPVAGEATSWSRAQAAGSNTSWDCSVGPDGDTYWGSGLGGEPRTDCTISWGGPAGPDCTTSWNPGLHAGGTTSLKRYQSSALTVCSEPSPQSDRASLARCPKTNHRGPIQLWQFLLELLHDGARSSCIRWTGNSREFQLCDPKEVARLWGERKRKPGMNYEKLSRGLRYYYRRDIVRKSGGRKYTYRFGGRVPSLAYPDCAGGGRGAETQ
The following applies: protein: recombinant; tags: N-terminal GST; dsDNA, one strand shown. The method, boiled down: as §1

The next experiment deals with T11, ELF3 (Homo sapiens, UniProt P78545 1-371).
T11 sequence: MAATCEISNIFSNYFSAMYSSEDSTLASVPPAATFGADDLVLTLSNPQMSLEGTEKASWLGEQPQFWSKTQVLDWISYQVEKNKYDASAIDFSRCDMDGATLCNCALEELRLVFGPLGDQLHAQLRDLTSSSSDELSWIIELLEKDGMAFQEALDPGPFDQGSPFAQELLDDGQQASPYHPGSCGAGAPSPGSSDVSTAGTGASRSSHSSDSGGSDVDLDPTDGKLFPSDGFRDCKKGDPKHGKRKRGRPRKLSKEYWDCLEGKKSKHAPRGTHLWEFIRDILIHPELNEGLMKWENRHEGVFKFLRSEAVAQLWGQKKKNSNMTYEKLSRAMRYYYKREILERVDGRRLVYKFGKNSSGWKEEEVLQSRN
To be noted: protein: recombinant; tags: N-terminal GST; dsDNA, one strand shown. In a few lines: as §1

Another experiment addresses CRX (Homo sapiens, UniProt O43186 1-299). To be noted: protein: recombinant; tags: N-terminal GST; dsDNA, one strand shown. The method, boiled down:
as §1

The target of a further experiment is ETV1 (Homo sapiens, UniProt P50549 1-477). The following applies: protein: recombinant; tags: N-terminal GST; dsDNA, one strand shown. The method, boiled down: as §1
ETV1, sequence (P50549 whole entry): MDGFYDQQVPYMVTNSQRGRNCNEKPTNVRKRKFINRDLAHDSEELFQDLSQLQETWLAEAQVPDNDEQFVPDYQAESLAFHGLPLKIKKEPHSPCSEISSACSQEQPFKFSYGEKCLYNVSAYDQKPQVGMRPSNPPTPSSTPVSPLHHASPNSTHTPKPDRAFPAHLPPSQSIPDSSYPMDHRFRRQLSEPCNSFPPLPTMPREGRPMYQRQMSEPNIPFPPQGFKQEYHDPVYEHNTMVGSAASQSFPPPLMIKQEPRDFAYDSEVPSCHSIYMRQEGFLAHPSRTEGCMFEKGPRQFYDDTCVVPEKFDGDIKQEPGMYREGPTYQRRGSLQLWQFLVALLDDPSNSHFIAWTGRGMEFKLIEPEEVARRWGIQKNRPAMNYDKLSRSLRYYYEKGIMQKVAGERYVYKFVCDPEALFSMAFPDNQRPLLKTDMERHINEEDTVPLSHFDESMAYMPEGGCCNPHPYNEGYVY

HSF1, sequence (Q00613 whole entry): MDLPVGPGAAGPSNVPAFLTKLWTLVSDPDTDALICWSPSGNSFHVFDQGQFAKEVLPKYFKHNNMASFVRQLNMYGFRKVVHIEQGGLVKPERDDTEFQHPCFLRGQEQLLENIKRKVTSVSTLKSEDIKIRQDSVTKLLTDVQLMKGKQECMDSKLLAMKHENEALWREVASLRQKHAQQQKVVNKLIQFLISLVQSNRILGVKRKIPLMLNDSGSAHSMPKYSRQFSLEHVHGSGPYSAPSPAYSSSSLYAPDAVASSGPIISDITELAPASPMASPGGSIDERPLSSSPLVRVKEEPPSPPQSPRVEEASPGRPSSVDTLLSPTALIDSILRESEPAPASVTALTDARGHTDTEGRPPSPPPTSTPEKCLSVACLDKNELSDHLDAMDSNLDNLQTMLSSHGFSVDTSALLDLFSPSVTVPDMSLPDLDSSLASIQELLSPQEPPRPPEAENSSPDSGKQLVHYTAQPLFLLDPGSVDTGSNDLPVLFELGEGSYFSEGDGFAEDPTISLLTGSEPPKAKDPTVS
CRX, sequence (O43186 whole entry): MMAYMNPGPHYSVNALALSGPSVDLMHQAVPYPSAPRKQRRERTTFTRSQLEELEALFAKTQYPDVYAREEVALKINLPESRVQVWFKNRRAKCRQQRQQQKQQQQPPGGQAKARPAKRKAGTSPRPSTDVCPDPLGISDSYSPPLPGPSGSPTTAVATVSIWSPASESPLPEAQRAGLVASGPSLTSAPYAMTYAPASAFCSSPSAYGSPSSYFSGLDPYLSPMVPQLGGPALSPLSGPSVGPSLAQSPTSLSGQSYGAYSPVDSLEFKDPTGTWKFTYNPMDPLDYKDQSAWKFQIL
ELF4, sequence (Q99607 whole entry): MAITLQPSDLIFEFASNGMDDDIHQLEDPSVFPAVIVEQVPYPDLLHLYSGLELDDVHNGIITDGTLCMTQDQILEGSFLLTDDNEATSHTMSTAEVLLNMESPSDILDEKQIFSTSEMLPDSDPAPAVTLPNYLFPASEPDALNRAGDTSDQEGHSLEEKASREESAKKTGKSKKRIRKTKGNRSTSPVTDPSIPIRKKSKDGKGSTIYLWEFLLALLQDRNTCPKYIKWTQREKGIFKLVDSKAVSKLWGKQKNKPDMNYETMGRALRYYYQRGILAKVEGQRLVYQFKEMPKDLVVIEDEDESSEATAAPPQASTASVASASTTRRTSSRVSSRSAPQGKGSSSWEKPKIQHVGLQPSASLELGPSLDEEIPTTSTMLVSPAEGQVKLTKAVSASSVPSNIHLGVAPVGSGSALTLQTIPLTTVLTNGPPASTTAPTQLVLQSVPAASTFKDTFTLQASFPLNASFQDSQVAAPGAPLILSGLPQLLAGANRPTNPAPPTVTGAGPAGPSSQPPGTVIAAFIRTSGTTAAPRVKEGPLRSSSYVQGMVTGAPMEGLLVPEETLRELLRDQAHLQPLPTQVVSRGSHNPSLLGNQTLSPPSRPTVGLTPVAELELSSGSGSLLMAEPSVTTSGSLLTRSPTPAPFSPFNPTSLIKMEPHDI
ELF1, sequence (P32519 whole entry): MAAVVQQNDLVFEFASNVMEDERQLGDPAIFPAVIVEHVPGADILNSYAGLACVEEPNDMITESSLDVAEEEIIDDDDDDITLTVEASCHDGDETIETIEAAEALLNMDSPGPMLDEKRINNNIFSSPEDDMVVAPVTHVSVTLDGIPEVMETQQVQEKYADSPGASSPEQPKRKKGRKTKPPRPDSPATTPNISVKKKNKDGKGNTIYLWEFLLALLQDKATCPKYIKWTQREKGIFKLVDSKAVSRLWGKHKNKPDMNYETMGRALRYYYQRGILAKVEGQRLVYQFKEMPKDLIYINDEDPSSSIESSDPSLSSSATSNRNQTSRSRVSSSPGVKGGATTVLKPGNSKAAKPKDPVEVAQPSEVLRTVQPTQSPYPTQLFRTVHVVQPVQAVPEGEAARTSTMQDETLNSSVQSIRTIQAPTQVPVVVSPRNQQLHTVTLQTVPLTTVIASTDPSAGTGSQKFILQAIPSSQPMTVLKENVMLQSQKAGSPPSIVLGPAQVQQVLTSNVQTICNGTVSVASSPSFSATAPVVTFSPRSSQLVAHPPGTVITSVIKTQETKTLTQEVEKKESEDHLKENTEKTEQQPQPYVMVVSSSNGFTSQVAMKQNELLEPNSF
SPIB, sequence (Q01892 whole entry): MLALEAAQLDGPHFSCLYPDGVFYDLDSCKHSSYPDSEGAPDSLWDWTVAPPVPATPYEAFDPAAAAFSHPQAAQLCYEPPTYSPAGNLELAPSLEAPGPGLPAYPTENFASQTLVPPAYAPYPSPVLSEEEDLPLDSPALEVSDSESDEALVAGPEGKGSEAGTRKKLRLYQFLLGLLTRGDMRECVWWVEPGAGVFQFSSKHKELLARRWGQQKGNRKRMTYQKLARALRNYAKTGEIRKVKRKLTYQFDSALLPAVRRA
ETV5, sequence (P41161 whole entry): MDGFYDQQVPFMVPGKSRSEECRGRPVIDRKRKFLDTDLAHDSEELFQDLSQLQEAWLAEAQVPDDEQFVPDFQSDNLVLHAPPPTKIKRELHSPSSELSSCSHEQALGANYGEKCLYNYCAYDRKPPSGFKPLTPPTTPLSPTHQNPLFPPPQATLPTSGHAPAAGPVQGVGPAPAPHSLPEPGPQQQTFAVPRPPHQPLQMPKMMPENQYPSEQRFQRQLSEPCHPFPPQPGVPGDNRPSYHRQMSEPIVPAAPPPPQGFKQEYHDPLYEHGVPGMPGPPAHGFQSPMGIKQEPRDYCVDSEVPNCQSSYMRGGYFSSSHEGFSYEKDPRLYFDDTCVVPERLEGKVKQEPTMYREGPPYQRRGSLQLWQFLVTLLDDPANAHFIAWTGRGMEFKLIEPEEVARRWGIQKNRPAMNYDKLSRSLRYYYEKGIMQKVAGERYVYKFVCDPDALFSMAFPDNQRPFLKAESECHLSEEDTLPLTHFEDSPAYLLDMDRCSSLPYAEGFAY

Consider TTGCTA, for which the binding signal was 1.38 fold enrichment (6-mer frequency, TF over GST control) with FLI1; 1.27 fold enrichment (6-mer frequency, TF over GST control) with ELK1; 1.27 fold enrichment (6-mer frequency, TF over GST control) with GABPA; 1.26 fold enrichment (6-mer frequency, TF over GST control) with ERG; 1.3 fold enrichment (6-mer frequency, TF over GST control) in the experiment with ELF1; 1.33 fold enrichment (6-mer frequency, TF over GST control) with EHF. Moreover, the binding signal with SPI1 was 1.31 fold enrichment (6-mer frequency, TF over GST control); in the experiment with SPIB, 1.37 fold enrichment (6-mer frequency, TF over GST control); with ELK3, 1.33 fold enrichment (6-mer frequency, TF over GST control); with FEV it was 1.24 fold enrichment (6-mer frequency, TF over GST control); with ETV5, 1.3 fold enrichment (6-mer frequency, TF over GST control); with HSF1, 1.48 fold enrichment (6-mer frequency, TF over GST control). For the same sequence, the binding signal is 1.4 fold enrichment (6-mer frequency, TF over GST control) with SPIC; 1.29 fold enrichment (6-mer frequency, TF over GST control) with ELF4; 1.46 fold enrichment (6-mer frequency, TF over GST control) with ELK4; 1.35 fold enrichment (6-mer frequency, TF over GST control) with ETV2; 1.31 fold enrichment (6-mer frequency, TF over GST control) in the experiment with ELF3; 1.5 fold enrichment (6-mer frequency, TF over GST control) with CRX. For the same sequence, in the experiment with ETV1, the binding signal was 1.37 fold enrichment (6-mer frequency, TF over GST control).
